“And” between values parts separate entries of the source, which are not always exact repeats. Equal values may be shown once. The campaign covered roughly 16,000 compounds. About 5,800 (36%) were called active. Not shown: some 23% with an inconclusive outcome. Calls come from the whole dose curve; as a rule, active = well fitted curve in the direction sought with a large enough effect; inconclusive = small, poorly fitted or top-dose-only effect, or effect the other way; inactive = no such curve, though single readings can be large or run the other way. Some of the results follow. Where a structure was tested more than once in an assay, its records may differ in their call.
% is set by controls: 0 for no effect and ±100 for the full control effect.

The target of this assay is Cytochrome P450 2C19 (Homo sapiens) (UniProt P33261). As to the kind of experiment: Cytochrome panel assay with activity outcomes. The note with it: recombinant CYP, pro-luciferin dealkylation, luminescence, p450-cyp2c19; series mostly up to 57.1 µM.
Sequence of Cytochrome P450 2C19 (Homo sapiens) (P33261 whole entry, looked up): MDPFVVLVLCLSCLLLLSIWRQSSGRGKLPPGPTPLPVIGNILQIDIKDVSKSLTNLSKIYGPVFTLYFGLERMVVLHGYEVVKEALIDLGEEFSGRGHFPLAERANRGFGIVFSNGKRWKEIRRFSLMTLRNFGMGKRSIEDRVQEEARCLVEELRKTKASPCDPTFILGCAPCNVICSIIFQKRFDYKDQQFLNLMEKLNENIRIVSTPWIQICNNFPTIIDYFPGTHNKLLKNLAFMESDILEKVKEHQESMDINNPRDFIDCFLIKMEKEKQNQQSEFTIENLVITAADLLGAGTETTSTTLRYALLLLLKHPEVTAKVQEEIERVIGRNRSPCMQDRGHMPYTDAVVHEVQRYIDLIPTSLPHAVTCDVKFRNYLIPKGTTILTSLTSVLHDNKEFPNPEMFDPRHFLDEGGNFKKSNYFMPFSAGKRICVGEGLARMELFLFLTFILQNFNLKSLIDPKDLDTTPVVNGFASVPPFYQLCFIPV
With `O=C(Nc1nnc(-c2ccc(Cl)cc2)o1)Nc1ccccc1Cl`, the AC50 (usually the concentration at which the activity in the assay is half-maximal) is “inactive”.

With `CN(C)CCC[C@@]1(c2ccc(F)cc2)OCc2cc(C#N)ccc21`, the AC50 entry is “inactive and 3.16 µM (active)”.

Take `CS(=O)(=O)Nc1cccc(-c2nc(Nc3ccc(F)cc3)c3ccccc3n2)c1`: the AC50 is 7.94 µM (active).

As to `CC[N+](CC)(CC)CC`, the AC50 entry is “inactive”.

As to `COc1ccc2c(c1)c(CC(=O)O)c(C)n2C(=O)c1ccc(Cl)cc1`, the AC50 entry was “inactive”.

On to `COc1ccc(C(=O)CCN(C)C)c2ccccc12`, for which the activity, negative = inhibition is -37.3% [at 11.4 µM] (inactive).

For `C=CCc1cccc(C2Nc3ccccc3C(=O)N2O)c1O` (centres undefined), the AC50 is 1.58 µM (active).

Take `O=C(c1ccc2c(=O)n(CC3CCCO3)c(=S)[nH]c2c1)N1CCN(c2ccccc2)CC1` (centres undefined): the AC50 is 11.2 µM (active).

Take `O=C1CCCC=C1[C@@H](O)C1CCCCC1`: the activity, negative = inhibition was 19.2% [at 11.4 µM] (inactive).

With `COc1ccc(CSC2=C(C#N)C(=O)NC3(CCCCC3)S2)cc1`, the activity, negative = inhibition was -6.47% [at 11.4 µM] (inactive).

With `CCOc1ccc2ccccc2c1C(=O)N[C@@H]1C(=O)N2[C@@H]1SC(C)(C)[C@@H]2C(=O)O`, the AC50 result is “inactive”.

Regarding `C[C@@](O)(CNS(=O)(=O)c1ccccc1)c1ccccc1`, the AC50 was 1 µM (active).

`CC(=O)NNc1nc2ccccc2s1`: the AC50 result was “inactive”.

For the compound `COc1cccc(-c2ccc3ncnc(NCc4cccnc4)c3c2)c1`, the AC50 was 0.0126 µM (active).

For the compound `COC(=O)c1cnn(C(=O)c2cc(OC)ccc2Br)c1N`, the AC50 was 20 µM (active).

As for `O=C(O)c1nnsc1-c1ccc(-c2snnc2C(=O)O)cc1`, the activity, negative = inhibition is -40.8% [at 11.4 µM] (inactive).

In the case of `C=CCn1c(=O)c2c(nc(Br)n2Cc2ccccc2Cl)n(C)c1=O`, the AC50 is 0.794 µM (active).

For the compound `CCn1nc(C)c(NC(=O)/C=C/c2cnn(C)c2C)c1C`, the AC50 entry is “inactive”.

Regarding `CC(C)N(Cc1ccccc1)S(=O)(=O)c1n[nH]c(C(C)(C)C)n1`, the activity, negative = inhibition is -40.1% [at 11.4 µM] (inactive).

Consider `COc1ccc(-n2c(N)c(C(=O)NCc3ccco3)sc2=S)cc1`, for which the AC50 is 17.8 µM (active).

Take `CCSc1nnc(NC(=O)C(C(F)(F)F)C(F)(F)F)s1`: the AC50 is 20 µM (active).

For `COc1ccc(C)cc1NC(=O)c1cc2cc3ccc(C)cc3nc2o1`, the AC50 result was “inactive”.

With `N[C@H](CCC(=O)NCS(=O)(=O)O)C(=O)O`, the AC50 result was “inactive”.

In the case of `CC(C)CC(=O)N[C@H](C(=O)N[C@H](C(=O)N[C@@H](CC(C)C)[C@H](O)CC(=O)N[C@@H](C)C(=O)N[C@@H](CC(C)C)[C@H](O)CC(=O)O)C(C)C)C(C)C`, the AC50 result was “inactive”.

Consider `CCc1ccc(C(=O)N2CCC(c3nc4ccccc4s3)CC2)cc1`, for which the AC50 is 14.1 µM (active).

For the compound `Cc1ccccc1-c1cc(Nc2ccc(F)cc2)ncn1`, the AC50 is 0.631 µM (active).

As to `CC1CCC(NC(=O)CC(C)(C)Cc2nc3ccccc3c(=O)[nH]2)CC1` (centres undefined), the concentration at half-maximal activity (AC50) was 6.31 µM (active).

In the case of `CC(C)CC1NC(=S)N(C2CCCCC2)C1=O` (centres undefined), the AC50 is 7.94 µM (active).

For the compound `Cc1cc(C)cc(C(=O)N(NC(=O)Nc2ccc(Cl)cc2)C(C)(C)C)c1`, the AC50 was 1.58 µM (active).

With `COc1ccccc1/C=C/C(=O)c1c2c(c(C)[nH]c1=O)CCCC2`, the AC50 is 7.94 µM (active).

On to `CC(=O)NCCNc1ccnc(-c2ccccc2C)n1`, for which the AC50 result is “inactive”.

As to `COc1ccccc1N1CCN(CCCCN2C(=O)CCC2=O)CC1`, the concentration at half-maximal activity (AC50) was 10 µM (active).

`Nc1ncnc2c1nc(-c1ccccc1)n2[C@H]1O[C@@H](CO)[C@@H](O)[C@H]1O`: the activity, negative = inhibition was -0.591% [at 11.4 µM] (inactive).

For the compound `C[C@@H]1NCC[C@H](CC(=O)O)[C@H]1CC(=O)O`, the activity, negative = inhibition was 4.52% [at 11.4 µM] (inactive).

For the compound `CCOC(=O)c1c(-c2ccccc2)csc1NC(=O)c1cccc(N2C(=O)CCC2=O)c1`, the half-maximal activity concentration (AC50) was 3.55 µM (active).

For the compound `COc1ccc(O)c(/C=N/NC(=O)c2ccc(OCc3cccc(Br)c3)cc2)c1`, the AC50 entry is “inactive”.

In the case of `COc1ccc([C@H](O)c2ccccn2)cc1`, the activity, negative = inhibition was -15.9% [at 11.4 µM] (inactive).

With `Cc1ccc(-c2noc(CN3CCN(C(c4ccccc4)c4ccccc4)CC3)n2)cc1`, the AC50 was 17.8 µM (active).

On to `Cc1ccc(C)c2sc(NC(=O)c3ccc(N4CCCCC4)c([N+](=O)[O-])c3)nc12`, for which the AC50 is 2.82 µM (active).

On to `Cc1ccnn2cc3c(=O)n(C)c(=O)n(C)c3c12`, for which the AC50 entry is “inactive”.

Turning to `Nc1ccc(O)c(C(=O)O)c1`, the AC50 is 5.01 µM (active).

For the compound `Cc1cccc(NC(=O)NNC(=O)c2cc(-c3ccccc3Cl)nc3ccccc23)c1`, the AC50 is 3.16 µM (active).

For the compound `CS(=O)(=O)Nc1cccc(-c2cncnc2Nc2ccccc2)c1`, the AC50 entry was “inactive”.

In the case of `Cc1cccc(OC(=O)CN2C(=O)C3C4CCC(C4)C3C2=O)c1C` (centres undefined), the AC50 was 3.98 µM (active).

In the case of `COc1ccc(NC(=O)CSc2ccc3c4c(cccc24)C(=O)c2ccccc2-3)cc1`, the AC50 is 0.708 µM (active).

As to `COc1ccccc1-n1c(SCC(=O)N2CCCC2)nc2cccnc21`, the AC50 result was “inactive”.

As for `Cc1ccc(OCC(=O)NNC(=O)c2cc3ccccc3o2)cc1`, the AC50 result was “inactive”.

Consider `CC(C)c1ccc(C(=O)CC2(O)C(=O)N(CN3CCOCC3)c3ccccc32)cc1` (centres undefined), for which the AC50 was 2.24 µM (active).

Regarding `COc1ccc(C(=O)N2CCC3(CC2)CN(C(=O)Nc2ccccc2)C3)cc1`, the AC50 result was “inactive”.

As to `CN1CCC(n2[nH]c(-c3ccccc3)c(Cc3ccccc3)c2=O)CC1`, the activity, negative = inhibition is -29.5% [at 11.4 µM] (inactive).

In the case of `CCN(CC)c1nc(Nc2ccccc2)nc(Oc2ccc(C(=O)OC)cc2)n1`, the AC50 is 7.94 µM (active).

With `CCC1(C)Cc2c(sc3nnn(CC(=O)Nc4ccc(C)cc4)c(=O)c23)CO1` (centres undefined), the concentration at half-maximal activity (AC50) was 10 µM (active).

Regarding `Cn1nc(C(F)(F)F)c(C(=O)Nc2ccc(F)cc2F)c1Sc1cccc(C(F)(F)F)c1`, the AC50 was 0.501 µM (active).

For the compound `O=C(O)/C=C(/C(=O)O)[C@]12CCN3CC4=CCO[C@@H]5CC(=O)N[C@@H]1[C@H]5[C@H]4C[C@H]32`, the activity, negative = inhibition is -10% [at 11.4 µM] (inactive).

Regarding `COC(=O)[C@@]1(Cc2ccccc2)[C@H]2c3cc(C(=O)N4CCCC4)n(Cc4nc5ccccc5[nH]4)c3C[C@H]2CN1C(=O)c1ccccc1`, the AC50 is 15.8 µM (active).

On to `CCCCN(C)CCCNC(=O)c1ccc(N2CCCC2=O)cc1`, for which the AC50 entry is “inactive”.

In the case of `CCOc1c(OC(C)=O)ccc(/C=C/c2ccc3cccc(OC(C)=O)c3n2)c1[N+](=O)[O-]`, the AC50 was 10 µM (active).

`CC[C@H](Cc1c(I)cc(I)c(N)c1I)C(=O)O`: the AC50 result is “inactive”.

For `O=C(Cn1c(=O)n(Cc2ccco2)c(=O)c2c3c(sc21)CCCCC3)c1ccccc1`, the AC50 was 7.08 µM (active).

On to `O=C(/C=C/c1ccco1)NC(=S)Nc1ccc(N2CCOCC2)c(Cl)c1`, for which the half-maximal activity concentration (AC50) is 11.2 µM (active).

As for `O=C(N/N=C\c1ccc(Sc2ccccn2)o1)c1cccc(Br)c1`, the AC50 is 2.51 µM (active).

For `Cc1ccccc1Cn1c(Cc2ccccc2)nc2ccccc21`, the AC50 was 2 µM (active).

As to `CC[N+](CC)(CC)CC(=O)Nc1c(C)cccc1C`, the AC50 entry was “inactive”.

With `CCCCSc1ccc2nc(-c3ccc(C#N)cc3)cn2c1`, the AC50 was 4.47 µM (active).

Take `CC1(C)Cc2c(ccc3ccccc23)C(=O)N1`: the AC50 was 10 µM (active).

Consider `Cc1ccc(C2CC(C(F)(F)F)n3nc(C(=O)NCCN4CCOCC4)cc3N2)cc1` (centres undefined), for which the AC50 result is “inactive”.

Consider `COc1ccc(NC(=O)N2CCCC3(CCN(C(=O)c4c(C)noc4C)CC3)C2)cc1`, for which the AC50 result is “inactive”.

Take `C#CCCCO/N=C1/C[C@@H](O)[C@@H](O)[C@@H]2[C@@H]3C(=O)N([C@@H](C)c4ccccc4)C(=O)[C@H]3CC[C@@H]12`: the activity, negative = inhibition is -27.9% [at 11.4 µM] (inactive).

With `Cn1c(=O)[nH]c(=O)c2c1nc(CN1CCOCC1)n2Cc1ccccc1`, the AC50 entry is “inactive”.

For the compound `COC(=O)c1ccccc1OCC(=O)N1CCN(c2ccc(OC)cc2)CC1`, the AC50 is 14.1 µM (active).

On to `COc1ccc(C(=O)N2CCC3(CC2)CCN(C(c2ccccc2)c2ccccc2)CC3)cc1`, for which the AC50 entry was “inactive”.

Turning to `COc1ccc(CCNC(=O)CCCCCN2C(=O)c3ccccc3C2=O)cc1`, the half-maximal activity concentration (AC50) is 2.51 µM (active).

For `CCOc1cc(C)ccc1OCc1nnc(SCC(=O)c2cccc([N+](=O)[O-])c2)n1CC`, the AC50 entry was “inactive”.

As to `COC(=O)N1CCC2(CCCN(c3ccccn3)C2)CC1`, the AC50 is 3.16 µM (active).

For `CN1/C(=C\C(=O)COC(=O)Cn2nnc(-c3ccccc3)n2)C(C)(C)c2ccccc21`, the concentration at half-maximal activity (AC50) was 11.2 µM (active).

As to `CCOC(=O)CCN1C(=O)[C@H]2[C@H]3[C@H](O)[C@H](O)C/C(=N/OC[C@@H](O)COCc4ccco4)[C@@H]3CC[C@@H]2C1=O`, the activity, negative = inhibition was 40.5% [at 11.4 µM] (inactive).

With `COc1ccc(-c2ccc(N)[n+](CCCC(=O)O)n2)cc1`, the AC50 entry is “inactive”.

Consider `CCc1ccc(N(C(=O)c2ccoc2C)C(C(=O)NC2CCCC2)c2ccc(OC)cc2)cc1` (centres undefined), for which the AC50 is 14.1 µM (active).

On to `Cc1ccc(NC(=O)Cn2nc([N+](=O)[O-])c(Br)c2C)cc1C`, for which the AC50 was 5.62 µM (active).

Consider `S=C1SCN(C2CCCCCCCCCCC2)CN1C1CCCCCCCCCCC1`, for which the concentration at half-maximal activity (AC50) is 3.98 µM (active).

With `CC(C)NC(=O)c1ccc(-c2cccc(C(F)(F)F)c2)o1`, the AC50 is 7.08 µM (active).

Take `CCC[C@@H]1C[C@@]1(CCC)C(NS(=O)(=O)c1cccc2cccnc12)c1ccc(Cl)cc1` (some centres undefined): the AC50 is 3.16 µM (active).

On to `O=C(Nc1ccc2c(c1)OCCO2)c1cccc2nc3ccccc3nc12`, for which the AC50 was 4.47 µM (active).

`Cc1c(C#N)c(=O)oc2ccc3ccccc3c12`: the AC50 entry is “inactive”.

As to `FC(F)(F)c1nc(-c2ccncc2)ncc1-c1nnnn1-c1ccccc1`, the AC50 was 0.0224 µM (active).

As to `Oc1ccccc1C(Sc1nc2ccccc2s1)Sc1nc2ccccc2s1`, the AC50 was 3.16 µM (active).

Take `COC(=O)N1CCC[C@@]2(CCN(C(=O)Nc3ccccc3)C2)C1`: the AC50 entry is “inactive”.

`COCC(=O)N1CCC2(CCCN(C(=O)Nc3cccc(F)c3)C2)CC1`: the AC50 result is “inactive”.

Take `CCNc1ncc2nc(-c3ccc(Cl)cc3)c(=O)n(C)c2n1`: the AC50 entry is “inactive”.

On to `Cn1cnnc1SCC(=O)n1c2ccccc2c2ccccc21`, for which the AC50 was 8.91 µM (active).

Take `O=C(O)CCSC1=NCCN1`: the activity, negative = inhibition is 42% [at 11.4 µM] (inactive).

Turning to `COc1ccc(-n2c(C)nn(C)c2=O)cc1`, the AC50 entry is “inactive”.

On to `N#Cc1cccc(-c2nc(N3CCNCC3)c3ccccc3n2)c1`, for which the AC50 result is “inactive”.

As to `Oc1cc2c(cc1O)CN(C(=S)NCCc1ccc(Cl)cc1)CCC2`, the AC50 was 0.316 µM (active).

These data come from PubChem BioAssay AID1851 (National Center for Advancing Translational Sciences (NCATS), 2009).
